From PubChem
Shown are actives, neighbours in structure and some others; about 2% of the full set was active somewhere.
PKM2 act: qHTS Assay for Activators of Human Muscle isoform 2 Pyruvate Kinase | Pyruvate kinase PKM (Homo sapiens), P14618 | purified PKM2, Kinase-Glo ATP luminescence, activation; response scale: 0% is enzyme alone, no compound | Potency, µM (series often up to 57.5 µM), inactives show at the top dose activation, actives largely listed as activators | 260,000 tested, 0.34% active | AID 1631, 2009; further: potency means the concentration at half of the fitted maximal effect; on the % scale 0 is the no-effect control and ±100 the full control effect; nearly all actives have a fitted effect of over 55% in size
Target sequence (P14618 whole entry, looked up, canonical isoform): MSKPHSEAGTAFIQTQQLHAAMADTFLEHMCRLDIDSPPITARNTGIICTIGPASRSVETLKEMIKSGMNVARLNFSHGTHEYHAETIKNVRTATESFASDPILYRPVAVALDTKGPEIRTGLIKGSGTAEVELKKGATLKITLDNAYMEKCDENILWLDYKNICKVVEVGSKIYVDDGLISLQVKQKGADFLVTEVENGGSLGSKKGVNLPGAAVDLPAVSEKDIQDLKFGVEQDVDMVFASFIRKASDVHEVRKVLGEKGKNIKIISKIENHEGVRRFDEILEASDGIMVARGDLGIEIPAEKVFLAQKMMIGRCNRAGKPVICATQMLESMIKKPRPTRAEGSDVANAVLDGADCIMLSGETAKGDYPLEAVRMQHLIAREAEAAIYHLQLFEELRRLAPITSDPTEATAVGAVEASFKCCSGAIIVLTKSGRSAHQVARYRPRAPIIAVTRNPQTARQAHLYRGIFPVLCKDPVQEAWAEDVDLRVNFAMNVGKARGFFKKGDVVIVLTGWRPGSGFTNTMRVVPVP
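Purified hPK-M2 (>95% pure) converted ADP (0.1 mM final) to ATP with 0.5 mM PEP in 50 mM imidazole pH7.2, KCl, MgCl2, Tween 20, BSA; 1 h at room temperature. ATP detected by Kinase-Glo luminescence.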
ClpP mod: qHTS Assay for Activators of ClpP | ATP-dependent Clp protease proteolytic subunit (Bacillus subtilis (strain 168)), P80244 | purified B. subtilis ClpP, FRET peptide cleavage, 20 min | Potency, µM (series often up to 57.5 µM), without a hit: top-dose activity change, negative = active | 340,000 tested, 1.9% active | AID 651965, 2013; active means well fitted falling curve with a large enough effect; inconclusive means small, poorly fitted or top-dose-only effect; inactive means no such curve, though single readings can be large or run the other way; further: potency means the concentration at half of the fitted maximal effect; the source files actives as falling curves though it sought activators and does not explain the sign; nearly all actives have a fitted effect of over 65% in size
Target sequence (P80244 whole entry, looked up): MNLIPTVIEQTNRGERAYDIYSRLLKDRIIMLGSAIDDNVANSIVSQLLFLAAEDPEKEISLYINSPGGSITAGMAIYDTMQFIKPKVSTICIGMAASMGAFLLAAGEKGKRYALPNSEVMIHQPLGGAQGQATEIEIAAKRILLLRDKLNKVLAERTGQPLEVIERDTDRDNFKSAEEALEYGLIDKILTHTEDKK
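Purified B. subtilis ClpP, 10 microg/mL final in Tris/HCl pH8 with KCl, BSA, glycerol and Tween-20, cleaved an Abz/nitrotyrosine-quenched decapeptide. Fluorescence (ex 320, em 430) was read at 0 and 20 min at room temperature. Delta was normalized to 5.8 microM ADEP and DMSO/no-enzyme controls.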
NPSR antag: qHTS Assay for Antagonists of the Neuropeptide S Receptor: cAMP Signal Transduction; Q6W5P4; CHO-NPSR cells, cAMP TR-FRET, antagonist mode; Potency, µM (doses to about 38.3 µM), for the others: top-dose activity change, negative = inhibition, usual class: inhibitors; 220,000 tested, 1% active; further: potency means the concentration at half of the fitted maximal effect; on the % scale 0 is the no-effect control and ±100 the full control effect; nearly all actives have a fitted effect of over 50% in size
IL2 activator: qHTS of IL-2 Activators. IL-2 activation reporter assay, cell-based qHTS; stimulated with anti-CD3/CD4/CD28 beads; in transgenic mouse T cells. activation, % (series mostly up to about 46 µM). 360,000 tested, 0.065% active; in the data active means activation above about 50%; inconclusive means mostly about 30% to 49%; further: 0% is about no effect
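Unstimulated transgenic mouse T cells; 60-min compound exposure; bead-based TCR/CD4/CD28 stimulation; 18 h culture, 37 degrees C; dual fluorescence (EGFP, DsRed) plate cytometry.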
Active calls of the source: *; ? = inconclusive; nt = no result given; [ ] = dose if it differs, or a comment. Unless noted, the call rests on the fitted dose curve; in most records, active means well fitted curve in the direction sought with a large enough effect; inconclusive means small, poorly fitted or top-dose-only effect, or another doubt; inactive means no such curve, though single readings can be large; an effect the other way counts as inactive or inconclusive.

SMILES | PKM2 act | ClpP mod | NPSR antag | IL2 activator
O=C(COC(=O)Cc1ccc(Br)cc1)NC1CCCCC1 | 1% | nt | 7% | -3
O=C1NC(Cc2ccc(O)cc2)c2nc3cc(Cl)ccc3c(=O)n2-c2ncccc21 (stereo not drawn) | nt | 0% | nt | -1
CCC(C)C(=O)Nc1nnc(-c2cccs2)s1 (stereo not drawn) | 0% | 32µM* | -20%[46.1 µM] | 1
Cc1ccc2c(c1)-c1cc(C)nn1C(c1cc(Br)ccc1O)N2 (stereo not drawn) | nt | 5% | nt | nt
Cc1ccc(S(=O)(=O)c2cn(Cc3cccc(F)c3)c3cc(N4CCCC4)c(F)cc3c2=O)cc1 | nt | 3.5µM* | nt | nt
O=C1NN(c2ccccc2)C(=O)/C1=C\c1ccccc1OCC(=O)N1CCOCC1 | 10µM* | 4% | -12%[46.1 µM] | -2
CCOc1ccc(-c2nnn(CC(=O)Nc3cc(OC)ccc3OC)n2)cc1OCC | -7% | 0% | 2%[46.1 µM] | -3
CCCCn1c(N)c(N2CCOCC2)c(=O)n(CC(=O)NC(C)c2ccccc2)c1=O (stereo not drawn) | 0% | 0% | -7% | -6
COc1ccccc1N1C(=O)c2ccccc2NC1C(OC)OC (stereo not drawn) | -13% | 22µM* | 5%[46.1 µM] | -3
Cc1ccc(-n2nc(CO)c(C(=O)NCc3ccccn3)n2)cc1 | nt | 16% | nt | nt
O=C(CN(C(=O)CNS(=O)(=O)c1ccccc1)c1ccc(F)cc1)NCc1ccco1 | nt | nt | nt | 2
CC1(C)CC(=O)C2=C(C1)NC(=O)NC2c1ccc([N+](=O)[O-])cc1 (stereo not drawn) | -2% | nt | nt | -1
Cc1ccc(CN2CCCN(Cc3c(F)cccc3Cl)S2(=O)=O)cc1 | nt | nt | nt | 0
O=C(NCc1ccc2c(c1)OCO2)C1CCN(S(=O)(=O)c2cccs2)CC1 | 8.9µM* | 0% | -9%[46.1 µM] | 0
Cc1cc(NC(=O)c2ccc3c(c2)C(=O)N(Cc2cccnc2)C3=O)no1 | -18% | -5% | -11%[46.1 µM] | -4
O=C(Nc1ccncc1)c1ccc(NS(=O)(=O)c2cccc(F)c2)cc1 | -5% | 32µM* | 13% | -1
CCCCOc1cccc(NC(=O)CSc2nccn2C)c1 | -1% | -1% | 23%[46.1 µM] | 0
O=C(CSc1cccc2cccnc12)NCc1ccco1 | ? | 25µM* | -1%[46.1 µM] | -1
CC(C)OCCCn1c(=N)c(C(N)=S)cc2c(=O)n3ccccc3nc21 | 0% | 14µM* | -11%[46.1 µM] | 0
Cc1cc(C(=O)CN2C(=O)NC3(CCCCCC3)C2=O)c(C)n1C | nt | -9% | nt | 0
Cc1cc(NS(=O)(=O)c2ccc(NC(=O)c3ccccc3F)cc2)no1 | nt | 1% | nt | 0
COc1cccc(N2CCN(C(=O)c3cc(C)oc3C)CC2)c1 | nt | -1% | nt | -4
CCCCn1c(N)c(N(CC(C)C)C(=O)CSCc2c(C)noc2C)c(=O)[nH]c1=O | nt | 28µM* | nt | 1
COc1cccc(N2C(=NC(=O)CCc3ccccc3)SC3CS(=O)(=O)CC32)c1 (stereo not drawn) | nt | 1% | nt | -3
Cc1ccc(-c2nc3cccnc3o2)cc1NC(=O)COc1ccc(C(C)(C)C)cc1 | 7% | 28µM* | ? | -1
SMILES | PKM2 act | ClpP mod | NPSR antag | IL2 activator
CCOC(=O)c1c(NC(=O)c2ccco2)n(C2CCCCC2)c2nc3ccccc3nc12 | 6% | 28µM* | -7%[46.1 µM] | 1
Cc1ccc(S(=O)(=O)N2CCOCC2)cc1NC(=O)Cn1cc(C(F)(F)F)cc(Cl)c1=O | -1% | 2% | 16% | 0
COc1ccc(C(NC(=O)C(C)C)c2c(O)ccc3ccccc23)cc1OC (stereo not drawn) | 1% | 28µM* | 6% | 2
COc1cccc(CNC(=O)c2ccc(CS(=O)Cc3ccc(C)cc3)o2)c1 (stereo not drawn) | nt | -2% | nt | 0
COc1ccc(S(=O)(=O)N2CCCCC2)cc1-n1cnnn1 | -12% | nt | -14% | 0
O=C(NC1CCCC1)c1ccccc1-c1ccccc1 | -4% | 32µM* | -31% | 0
CC1=C(C#N)C(c2cccnc2)C2=C(N1)c1ccccc1C2=O (stereo not drawn) | 6% | 0% | -17% | 0
C/C(Cc1ccccc1)=N\NC(=O)CNC(=O)Cc1ccccc1 | -5% | 2% | 32% | -1
Cc1ccc(-n2nc(CO)c(C(=O)NC(C)CCCc3ccccc3)n2)cc1C (stereo not drawn) | nt | 35µM* | nt | nt
O=C(CN1C(=O)NC2(CCOc3ccccc32)C1=O)Nc1ccc(Br)cc1F (stereo not drawn) | nt | -1% | nt | 0
Cc1ccc(CNC(=O)CCCn2c(=O)c3ccccc3n(CC(=O)Nc3ccc(C)cc3)c2=O)cc1 | nt | -2% | nt | nt
CCN(Cc1cc2cc(OC)ccc2[nH]c1=O)C(=O)Cc1ccc(OC)cc1 | 0% | 28µM* | 21%[46.1 µM] | 0
O=C(Nc1ccc2oc(-c3cccc4ccccc34)nc2c1)c1ncn[nH]1 | -3% | 32µM* | -10%[46.1 µM] | 0
CCN(CC)c1ccc(/C=C2\SC(=O)N(C(C)C)C2=O)o1 | 13µM* | -2% | ? | 1
O=C(c1c[nH]c2ccc(S(=O)(=O)N3CCC4(CC3)OCCO4)cc2c1=O)N1CCOCC1 | 3% | 16µM* | -6%[46.1 µM] | -3
Cn1c2ccccc2c2cnn(CC(=O)O)c(=O)c21 | 0% | 32µM* | -3%[46.1 µM] | -1
C=CCN1C(=O)c2ccc(C(=O)N(C)CC(=O)Nc3ccccc3Br)cc2C1=O | 1% | 22µM* | nt | 1
O=C(NN=C1C2CC3CC(C2)CC1C3)c1ccncc1 | -5% | -1% | 1%[46.1 µM] | 0
CC(=O)Nc1ccc(/C=N/OCC(=O)Nc2ccc(C)cc2)cc1 | 3% | 0% | -3% | -3
COc1ccc(NC(=O)C(NC(=O)CNC(C)=O)c2ccc(C)cc2)cc1 (stereo not drawn) | 9% | 0% | 0%[46.1 µM] | 0
COc1cccc(Cn2c(=O)n(-c3cc(C)cc(C)c3)c(=O)c3oc4ccccc4c32)c1 | nt | 35µM* | nt | nt
Cc1cccc(C(CC(=O)NCCc2ccccc2)c2ccccc2)c1O (stereo not drawn) | 12% | 3% | -53% | 0
O=C(Nc1ccccc1Cl)c1cc(C2CCCCN2S(=O)(=O)c2ccc(F)cc2F)on1 (stereo not drawn) | nt | -9% | nt | 1
CCCCCC(=O)N1C[C@H](n2cc(-c3ccc(F)cc3)nn2)[C@@H](O)C[C@@H]1c1ccc(OC)cc1 | nt | 0% | nt | 3
Cc1cc(/C=N/n2cnnc2)c(C)n1-c1ccc(OCc2ccc(Cl)cc2)cc1 | -3% | -6% | 10µM* | -5
SMILES | PKM2 act | ClpP mod | NPSR antag | IL2 activator
Cc1ccc(S(=O)(=O)c2nc(-c3ccccc3Cl)oc2N2CCCCCC2)cc1 | nt | 18µM* | nt | nt
CCCN1C2CCCC1CC(NC(=O)c1cccc([N+](=O)[O-])c1)C2 (stereo not drawn) | nt | 28µM* | nt | 1
CC1=C(SCc2ccccc2)C(=O)c2ccccc2C1=O | nt | nt | nt | 0
Cc1ccc(C(=O)NC2=NC(c3ccc(C)cc3)CC(=O)N2)cc1 (stereo not drawn) | nt | -3% | nt | nt
O=C1Nc2ccccc2/C1=C/C(=O)c1cccs1 | 8% | 32µM* | -25%[46.1 µM] | -4
CCOc1ccc2nc(NC(=O)CSc3ccc(Cl)cc3)sc2c1 | 2% | -3% | 13%[46.1 µM] | -1
COc1ccc(CNC(=O)CSc2nc(-c3ccc(OC)cc3)cc(C(F)(F)F)n2)cc1 | nt | -15% | nt | nt
